Values joined by “and” are separate entries in the source; they are usually repeats but may differ in a detail not shown here. Identical values can stand only once. Records with an inconclusive call do not appear. Where a call stands in place of a potency, no number is given. Active and inactive are the calls of the source. Calls come from the whole dose curve; as a rule, active = well fitted cell-killing curve with a large enough effect in the repeat runs; inconclusive = weak or mixed curves, or effect the other way; inactive = flat fitted curve, though single readings scatter.
Experiment: qHTS assay to identify small molecule antagonists of the androgen receptor (AR) signaling pathway using the MDA cell line - cell viability counter screen (AID 743041; note: nearly all actives have a fitted effect of over 45% in size)
Conditions: MDA-kb2 viability, CellTiter-Fluor, 16 h, cells co-treated with R1881 androgen agonist; series mostly up to 70.3 µM
Text: National Center for Advancing Translational Sciences [NCATS]
NIH Chemical Genomics Center [NCGC]
U.S. Environmental Protection Agency [EPA]
National Institutes of Environmental Health Sciences [NIEHS]
National Toxicology Program [NTP]
U.S. Food and Drug Administration [FDA]
Androgen receptor (AR), a nuclear hormone receptor, plays a critical role in AR-dependent prostate cancer and other androgen related diseases. Endocrine disrupting chemicals (EDCs) and their interactions with steroid hormone receptors like AR may cause disruption of normal endocrine function as well as interfere with metabolic homeostasis, reproduction, developmental and behavioral functions. To identify the compounds that inhibit AR signaling, MDA-kb2 AR-luc cell line (from ATCC, deposited by Wilson et al.) was used to screen the Tox21 10K compound library. MDA-kb2 AR-luc cell line is human breast carcinoma cell line that was stably transfected with a luciferase reporter gene under control of the MMTV promoter containing response elements for both androgen receptor (AR) and glucocorticoid receptor (GR). The cytotoxicity of the Tox21 compound library against the MDA-kb2 AR-luc cell line was tested in parallel by measuring the cell viability using CellTiter-Fluor assay (Promega, Madison, WI) in the same wells.
Tox21 Assay Protocol Summary:
MDA-kb2 AR-luc cells were dispensed at 3,000 cells/4 uL/well of culture medium into white wall/solid-bottom 1536-well plates using a Multidrop Combi (ThermoFisher Scientific, Waltham, MA) dispenser. After the assay plates were incubated at a 37C and 0% CO2 for 5 hr, 23 nL of compounds dissolved in DMSO, positive controls or DMSO only was transferred to the assay plate by a Pintool station (Kalypsys, San Diego, CA), followed by addition of 1 uL of agonist (R1881) in culture medium using a Bioraptr Flying Reagent Dispenser (FRD) workstation (Beckman Coulter, Indianapolis, IN, USA). The plates were incubated at a 37C and 0% CO2 for 16 h. After 15.5 h incubation, 1uL of CellTiter-Fluor reagent (Promega) was added using a Bioraptr FRD to each plate for measuring cytotoxicity. The fluorescence intensity was quantified on a ViewLux plate reader (PerkinElmer, Shelton, CT) following 30 min incubation at 37C and 0% CO2.
Potency is the fitted concentration of half-maximal effect.

Compound | Potency
CN(C)[C@@H]1C(=O)C(C(N)=O)=C(O)[C@@]2(O)C(=O)C3=C(O)c4c(O)cccc4[C@@](C)(O)[C@H]3[C@H](O)[C@@H]12 | inactive
O=[N+]([O-])O | inactive
CCC(=O)C(CC(C)N(C)C)(c1ccccc1)c1ccccc1 (stereo not given) | inactive
O=C(O)CC(O)(CC(=O)O)C(=O)O | inactive
CNC | inactive
O=C(O)c1nc(Cl)ccc1Cl | inactive
O=C(O)COc1ccc(Cl)cc1Cl | inactive
O=C(O)C(Cl)(Cl)Cl | inactive
CCCC[N+]1(C)CCCCC1 | inactive
COP(=O)(OC)C(O)C(Cl)(Cl)Cl (stereo not given) | inactive
C[N+](C)(C)Cc1ccccc1 | inactive
CCC[N+]1(C)CCCC1 | inactive
CCCCn1cc[n+](C)c1 | inactive
CCC[N+]1(C)CCCCC1 | inactive
C1CCC(NC2CCCCC2)CC1 | inactive
Nc1ccc(-c2ccc(N)cc2)cc1 | inactive
CCCC[n+]1ccccc1 | inactive
Nc1ccc(-c2ccc(N)c(Cl)c2)cc1Cl | inactive
N#CS | inactive
Cc1cc(-c2ccc(N)c(C)c2)ccc1N | inactive

Compound | Potency
Oc1ccccc1-c1ccccc1 | inactive
O=S(=O)(O)O | inactive
Cc1cc(Cl)ccc1OCC(=O)O | inactive
CCCCCCCCCCCC(=O)O | inactive
CCCC[N+]1(C)CCCC1 | inactive
O=C(O)c1ccccc1O | inactive
COc1ccccc1N | inactive
OCCOc1ccccc1 | inactive
CCn1cc[n+](C)c1C | inactive
CC[N+](CC)(CC)CC | inactive
CCCCCCCCCCCCOS(=O)(=O)O | inactive
CCCC[n+]1ccc(C)cc1 | inactive
C[C@]12CCC(=O)C=C1CC[C@@H]1[C@@H]2CC[C@]2(C)C(=O)CC[C@@H]12 | inactive
CC(=O)O | inactive
CC(Cl)(Cl)C(=O)O | inactive
O=C(O)CCl | inactive
CCCCCCCCn1cc[n+](C)c1 | 2.71 µM (active) and 1.53 µM (active) and 1.55 µM (active)
O=[N+]([O-])c1ccccc1O | inactive
COc1ccc(N)cc1 | inactive
CCCn1cc[n+](C)c1 | inactive
